Hit rate of the full screen: of about 2,300 compounds, about 550 (24%) were called active. How the calls were made is not given here. These entries were drawn from the full list. Measured potencies and affinities stand elsewhere.
Assay: Vero E6 cell cytotoxicity, dose response, cytotoxicity control for non-replicating M. tuberculosis project, secondary assay (AID 492998)
Details: series mostly up to 20 µM

| Compound | outcome |
| --- | --- |
| O=C(C/C=N\OCc1ccc([N+](=O)[O-])cc1)Nc1ccc(F)cc1F | inactive |
| O=C1c2ccccc2C(=O)N1CCOc1ccc(F)cc1 | inactive |
| Cc1cc(C)cc(OC(=O)CCN2C(=O)c3ccccc3C2=O)c1 | inactive |
| O=c1oc2ccccc2c(Nc2ccccc2O)c1[N+](=O)[O-] | inactive |
| CCOc1ccc(NC(=O)c2nnn(CC(=O)Nc3ccccc3OC)c2N)cc1 | inactive |
| O=C(c1cc2ccccc2o1)N1CCN(Cc2ccccc2)CC1 | inactive |
| C/C(=N\NC(=O)c1ccc([N+](=O)[O-])c(C)c1)c1ccccc1Cl | inactive |
| C/C(=N\NC(=O)c1ccccc1)c1nc2ccccc2n1C | inactive |
| COc1cc(/C=N/N(C)C)ccc1OC(=O)c1cccs1 | inactive |
| Cc1cc(Cl)cc(C)c1OCCCCn1ccnc1 | inactive |
| Clc1ccc(SCCCCn2ccnc2)cc1 | inactive |
| Cc1ccc(CCC(=O)Nc2ccccc2F)s1 | inactive |
| O=C(COC(=O)c1ccccc1)NCc1cccs1 | inactive |
| O=C(CCc1ccc(Oc2cc([N+](=O)[O-])cc([N+](=O)[O-])c2)cc1)N1CCCCC1 | inactive |
| CSc1nn(-c2ccc(C(=O)OCC(=O)NC(=O)NC(C)C)cc2)c(=S)s1 | inactive |
| CCN1C(=O)CC(N2CCC(c3nc4ccccc4[nH]3)CC2)C1=O (stereo not given) | inactive |
| CC(NCCCOc1cccc2ccccc12)c1ccccc1 (stereo not given) | inactive |
| O=C(COC(=O)c1ccccc1)NC12CC3CC(CC(C3)C1)C2 | inactive |
| CCOC(=O)C1CSC(CC(=O)Nc2ccc(Cl)c(Cl)c2)C(=O)N1 (stereo not given) | inactive |
| O=C(C/C=N\OCc1ccc([N+](=O)[O-])cc1)Nc1ccc(Cl)cc1 | inactive |
| O=C(Nc1nccs1)c1ccc(-c2ccc(Cl)cc2)o1 | inactive |
| NC(=O)c1ccc(-c2ccc(Br)cc2)o1 | inactive |
| CCOc1ccc(C(=O)Nc2ccc(N3CCN(C)CC3)cc2)cc1Br | inactive |
| O=C(Nc1cccnc1)c1ccc(-c2ccc(Cl)cc2)o1 | inactive |

| Compound | outcome |
| --- | --- |
| O=C(CN1CCC(Cc2ccccc2)CC1)NC(=O)NC1CCCCC1 | inactive |
| Cc1ccc2[nH]c3c(c2c1)CCCC3NCCO (stereo not given) | inactive |
| Cc1ccc(-c2nnc(-c3ccccc3)o2)cc1 | inactive |
| c1ccc(-c2n[nH]c(-c3ccccn3)n2)nc1 | inactive |
| CCOC(=O)N1CCC(NC(=O)C2CCN(c3nc(-c4ccc(OC)cc4)no3)CC2)CC1 | inactive |
| COc1cccc(OC(=O)c2cc3ccccc3oc2=O)c1 | inactive |
| CCOC(=O)Cn1cc(C#N)c2cccc(CC)c21 | inactive |
| Cc1ccc(S(=O)(=O)NCC(=O)OCCOc2cccc(Cl)c2)cc1 | inactive |
| Cc1cccnc1NC(=O)C1COc2ccccc2O1 (stereo not given) | inactive |
| O=C(OCc1nnc(-c2ccccc2)o1)c1cc([N+](=O)[O-])ccc1Cl | inactive |
| CC(C)OC(=O)c1c2c(n3ccccc13)C(=O)c1ccccc1C2=O | inactive |
| O=C(c1ccc(Br)o1)N1CCC(Cc2ccccc2)CC1 | inactive |
| O=C(COc1ccc(Br)cc1)Nc1ccc([N+](=O)[O-])cn1 | inactive |
| O=C(N/N=C/c1coc2ccccc2c1=O)c1ccc(Cl)cc1 | inactive |
| O=C(OCC(=O)N1CCN(c2ccccc2)CC1)c1ccc(Cl)cc1[N+](=O)[O-] | inactive |
| COC(=O)C1=C(N)OC2=C(C(=O)CC(C)(C)C2)C1c1cccnc1 (stereo not given) | inactive |
| O=C(OCC(=O)N1CCCC1)c1cc(Br)ccc1Cl | inactive |
| O=C(N/N=C/c1ccccn1)c1cccc(S(=O)(=O)Nc2ccccc2Cl)c1 | inactive |
| Cc1ccc2oc(=O)c3cc(C(=O)NCCCN4CCCCCC4)sc3c2c1 | inactive |
| Cc1cc(C)n2nc(S(=O)(=O)Nc3c(Cl)cccc3Cl)nc2n1 | inactive |
| CS(=O)(=O)Nc1cccc2cccnc12 | inactive |
| CC1C/C(=N/NC(=O)c2cccc(F)c2)c2ccc(O)cc2C1 (stereo not given) | inactive |
| O=C(Nc1nccs1)c1ccccn1 | inactive |
| O=C(Nc1c(F)cc(F)cc1Br)c1cc(-c2ccccc2)on1 | inactive |

| Compound | outcome |
| --- | --- |
| O=C(NNc1nc2ccccc2s1)c1ccc(F)cc1 | inactive |
| Cc1ccc2nc(NC(=O)COC(=O)c3ccc(Br)o3)sc2c1 | inactive |
| O=C(O)c1ccccc1-c1ccccc1C(=O)Nc1nc2ccccc2s1 | inactive |
| CCOCC(=O)Nc1nc2ccc(C)cc2s1 | inactive |
| CC1=NN(C(=O)c2ccccc2Cl)C(O)(c2ccccc2)C1 (stereo not given) | inactive |
| CCc1nnc(N/N=C/c2ccc(N3CCC(C)CC3)c([N+](=O)[O-])c2)n1N | inactive |
| COc1ccc(C(=O)COC(=O)c2ccccc2O)c(OC)c1 | inactive |
| COC(=O)c1cc(/C=C/c2ccccc2)on1 | inactive |
| COc1cc(/C=C2/C(=O)NN(c3ccc(Cl)cc3)C2=O)ccc1OC(=O)c1ccco1 | inactive |
| CC(C)CNc1nc(=S)nc(N(C)C)[nH]1 | inactive |
| Cc1cccc(NC(=O)COC(=O)CCc2c[nH]c3ccccc23)c1 | inactive |
| O=C(OCC(=O)N1CCN(c2ccccc2)CC1)c1ccc2ccccc2n1 | inactive |
| O=[N+]([O-])c1ccc(CN2CCN(c3ccc(F)cc3)CC2)o1 | inactive |
| CCOC(=O)c1cc(-c2csc(COc3ccccc3Cl)n2)on1 | inactive |
| O=C(NCCc1ccccc1)c1nc(-c2cccs2)no1 | inactive |
| COc1cccc2cc(C(=O)NCc3ccc(F)cc3)c(=N)oc12 | inactive |
| c1cncc(-c2noc(CC3CCCCC3)n2)c1 | inactive |
| CCN1CCC(=NNC(=O)c2ccco2)CC1 | inactive |
| O=C1NC2(CCC3(CC2)OCCO3)NN1c1ccc(Cl)cc1 | inactive |
| CC(NC(=O)c1cccc(F)c1)C1CC2CCC1C2 (stereo not given) | inactive |
| Cc1ccc(C(C)C)c(OCC(=O)OCc2c(C)noc2C)c1 | inactive |
| CC1CCN(C(=O)c2ccc(-c3ccccc3Cl)o2)CC1 | inactive |
| Cc1ccc(CC(=O)Nc2ccc(Cl)cn2)cc1 | inactive |
| Cc1ccc(C(=O)n2c(N)nc3ccccc32)cc1 | inactive |

| Compound | outcome |
| --- | --- |
| CCn1c(-c2ccco2)nc2ccccc21 | inactive |
| O=C(Nc1nc2ccccc2n1CCN1CCCC1)c1ccc(Cl)cc1 | inactive |
| CCCn1c(CNc2ccccc2O)nc2ccccc21 | inactive |
| COc1cccc(-c2cc3nc4c(c(NCC(C)(C)CN(C)C)n3n2)CCCC4)c1 | inactive |
| CCOC(=O)CC(NS(=O)(=O)Cc1ccccc1)c1ccc(C)cc1 (stereo not given) | inactive |
| CCOC(=O)COn1c2c(c3c4no[n+]([O-])c4ccc31)CCCC2 | inactive |
| COC(=O)c1ccccc1NC(=O)C1CC(c2ccc(F)cc2)=NO1 (stereo not given) | inactive |
| COc1cc(/C=C2/C(=O)NN(c3cccc(C)c3)C2=O)ccc1OC(=O)c1ccco1 | inactive |
| O=C(Oc1cccc2cccnc12)c1cccc(-n2cnnn2)c1 | inactive |
| Cc1nc2ccc(NC(=O)c3ccc([N+](=O)[O-])cc3[N+](=O)[O-])cc2s1 | inactive |
| CCN(CC)CCNC(=O)c1[nH]c2ccc(OCc3ccccc3)cc2c1C | inactive |
| CSc1ccccc1NC(=O)c1cc(C(C)C)on1 | inactive |
| O=C(COc1ccc(-c2ccccc2)cc1)Nc1cccnc1 | inactive |
| CCOC(=O)c1cc2cc3ccccc3cc2oc1=O | inactive |
| O=C(OCC(=O)N1CCCCC1)c1cc2ccccc2cc1O | inactive |
| CCOC(=O)COc1ccc(C(=O)c2ccccc2)c(O)c1 | inactive |
| Cc1ccn2nc(S(=O)(=O)Nc3c(F)cccc3F)nc2n1 | inactive |
| CN(C)CC/C=C1\c2cc(Cl)ccc2Sc2cc(F)c(F)cc21 | inactive |
| Nc1nc2ccccc2n1C(=O)c1ccc(F)cc1 | inactive |
| Cn1c(NC(=O)c2ccccc2)nc2ccccc21 | inactive |
| CCn1cc(/C=N\NC(=O)c2ccc(F)cc2)cn1 | inactive |
| COc1ccc(C(=O)Nc2ccccc2C(=O)N/N=C/c2ccco2)cc1 | inactive |
| Cc1nc2ccc(NC(=O)COc3cccc(F)c3)cc2s1 | inactive |
| O=C(COC(=O)c1cccc([N+](=O)[O-])c1)NCc1cccs1 | inactive |

| Compound | outcome |
| --- | --- |
| COc1ccc(CN2CCC(C(=O)Nc3ccc(Oc4cccnc4)cc3)CC2)c(C)c1C | inactive |
| CSCCOC(=O)COc1ccc(/C=N/NC(=O)c2c(Cl)cnn2C)cc1 | inactive |
| O=C(COc1ccc(Br)cc1)N/N=C1/SCC(=O)N1Cc1ccco1 | inactive |
| O=C(C/C=N\OCc1ccc([N+](=O)[O-])cc1)Nc1ccc(Br)cc1 | inactive |
| COc1ccccc1CCNC(=O)c1ccc(C)o1 | inactive |
| NC1=NC[C@H](Cc2ccc(O)cc2)N1CCc1cccc2ccccc12 | inactive |
| CCCCCCCC(=O)NNC(=O)c1ccc(F)cc1 | inactive |
| Cc1ccc(-c2noc(CCCC(=O)Nc3cccnc3)n2)cc1 | inactive |
| CCc1ccc(/C=N/NC(=O)c2ccccn2)cc1 | inactive |
| O=C(N/N=C/C=C/c1ccccc1)c1ccccn1 | inactive |
| CCCCCCCC(=O)N/N=C(/C)c1c(O)cc(C)oc1=O | inactive |
| Cc1ccc(NCCC(=O)c2cccs2)cc1 | inactive |
| CCCc1cc(C(=O)Nc2ccccc2SC)no1 | inactive |
| COC(=O)CCCC(=O)N1CCCC(C(=O)c2ccc(-c3ccccc3)cc2)C1 (stereo not given) | inactive |
| CSc1nnc(Cc2ccc3c(c2)OCO3)o1 | inactive |
| COc1cccc(/C=N/N2C(=O)CSC2=S)c1O | inactive |
| O=C(OCn1nnc2ccccc2c1=O)c1cccs1 | inactive |
| COc1ccc2cc(C(=O)C3CCCN(Cc4cccc(C)n4)C3)ccc2c1 (stereo not given) | inactive |
| S=c1c2c(nc3nc[nH]n13)CCC2 | inactive |
| CC1(C)CC(=O)C2=C(C1)OC(N)=C(C#N)C2C#Cc1ccccc1 (stereo not given) | inactive |
| Cc1ccc(NC(=O)C(=O)NNC(=O)c2ccccc2C)cc1Cl | inactive |
| O=C(NC1CCOc2ccccc21)c1ccc(Cl)nc1 (stereo not given) | inactive |
| CCOC(=O)COc1ccc(C(=O)Nc2cccc(Cl)c2C)cc1 | inactive |
| CCOC(=O)C(=CNNc1cccc(Cl)c1)C(=O)OCC | inactive |

From PubChem BioAssay AID492998 (Southern Research Specialized Biocontainment Screening …, 2010)
